Source: PubChem BioAssay (Buhrlage Lab, Dana-Farber Cancer Institute and Novartis Institutes for BioMedical Research (Cambridge, Mass))
A selection: hits, their analogues and other compounds. The true share with any hit is near 12%.
OTUD3 block: inhibitors of human OTUD3 deubiquitinase | inhibition, % at 25 µM | 47,000 compounds, 0.7% hits | purified OTUD3, Ub-rhodamine fluorescence, 2 h | AID 1645858, 2021
USP30 block: inhibitors of human USP30 deubiquitinase. AID 1645860, 2021. Ubiquitin carboxyl-terminal hydrolase 30 (Homo sapiens), Q70CQ3. 47,000 compounds, 5.3% hits. purified USP30, Ub-rhodamine cleavage fluorescence. inhibition, % at 25 µM
Target sequence (Q70CQ3 whole entry, looked up): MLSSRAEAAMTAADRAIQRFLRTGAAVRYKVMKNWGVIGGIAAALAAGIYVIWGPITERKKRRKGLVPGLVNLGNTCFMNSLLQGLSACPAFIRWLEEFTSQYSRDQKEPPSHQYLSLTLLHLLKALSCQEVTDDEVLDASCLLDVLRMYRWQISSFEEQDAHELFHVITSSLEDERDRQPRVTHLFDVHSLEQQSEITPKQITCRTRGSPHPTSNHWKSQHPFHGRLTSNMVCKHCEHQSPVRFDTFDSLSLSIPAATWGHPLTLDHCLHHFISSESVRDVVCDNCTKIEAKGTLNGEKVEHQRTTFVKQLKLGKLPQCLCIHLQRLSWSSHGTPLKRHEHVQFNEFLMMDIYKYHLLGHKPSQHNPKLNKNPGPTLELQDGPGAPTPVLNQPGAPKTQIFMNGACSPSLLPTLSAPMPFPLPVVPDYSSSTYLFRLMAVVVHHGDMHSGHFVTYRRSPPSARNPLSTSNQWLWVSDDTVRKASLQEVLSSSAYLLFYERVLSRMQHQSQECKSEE
USP28 inh: inhibitors of human USP28 deubiquitinase | purified USP28, Ub-rhodamine cleavage fluorescence, 30 min | inhibition, % at 25 µM | 47,000 compounds, 3% hits | AID 1645857, 2021
USP17 block: inhibitors of human USP17 deubiquitinase. purified USP17, Ub-rhodamine cleavage fluorescence, 3 h. inhibition, % at 50 µM. 47,000 compounds, 6.5% hits
* = called active by the depositor. No stated cut-off is given here; in the data, active means inhibition above about 30%; inactive means the rest.

Results for Clc1ccc(-c2cnc(N3CCOCC3)nc2)cc1 ?
OTUD3 block: 3; USP30 block: 44*; USP28 inh: 10; USP17 block: 13

How did Cc1ccccc1C(=O)N1CCCC(c2nnc(C(F)(F)F)o2)C1 (stereo unspecified) do in these assays?
OTUD3 block: -2; USP30 block: -4; USP28 inh: -12; USP17 block: -8

What do the screens show for `Cc1cc(NC(=O)c2cccc(N3CCOCC3)n2)n(-c2ccc(Cl)cc2)n1`?
OTUD3 block: 8; USP30 block: 21; USP28 inh: 8; USP17 block: 22

Results for COCCN1C(=O)c2ccccc2C(C(=O)Nc2ccccn2)C1c1cccs1 (stereo unspecified) ?
OTUD3 block: -6; USP30 block: -17; USP28 inh: -11; USP17 block: -13

Results for O=C(Cn1cnc(-c2noc(-c3ccncc3)n2)c1)N1CCN(c2ccccc2F)CC1 ?
OTUD3 block: 13; USP30 block: 52*; USP28 inh: 5; USP17 block: 11

What do the screens show for `CCc1ccc(C(=O)NCc2ccc(N3CCOCC3)nc2)cc1`?
OTUD3 block: 18; USP30 block: 19; USP28 inh: 19; USP17 block: 27

Results for CC(C)C(=O)Nc1ccc2c(c1)CCC(=O)N2Cc1ccccc1 ?
OTUD3 block: -7; USP30 block: 3; USP28 inh: -2; USP17 block: -7

What do the screens show for `O=C(/C=C/c1ccccc1)N1CCc2[nH]nc(-c3ccc(F)cc3)c2C1`?
OTUD3 block: -11; USP30 block: -1; USP28 inh: -1; USP17 block: 0

Results for O=C(CN1CCN(Cc2ccc3c(c2)OCO3)CC1)Nc1ccc(Cl)cc1C(=O)c1ccccc1 ?
OTUD3 block: 1; USP30 block: -8; USP28 inh: 8; USP17 block: 11

Results for COc1cccc(-n2cc(C(=O)N(C)c3ccccc3F)c3ccccc3c2=O)c1 ?
OTUD3 block: 1; USP30 block: 2; USP28 inh: -6; USP17 block: 0

How did Cc1sc2ncnc(OCc3ccc(F)cc3Cl)c2c1C do in these assays?
OTUD3 block: 13; USP30 block: -5; USP28 inh: 58*; USP17 block: 14

How did Clc1ccc(-c2cnc3sc(NCCc4ccccn4)nn23)cc1 do in these assays?
OTUD3 block: 8; USP30 block: 22; USP28 inh: 1; USP17 block: 8

Results for O=C(Nc1cccc(C(F)(F)F)c1)c1cc2c(s1)-c1ccccc1OC2 ?
OTUD3 block: 27; USP30 block: 70*; USP28 inh: 26

How did COc1ccc2c(C)cc(SCC(=O)Nc3nsc(-c4ccc(C)cc4)n3)nc2c1 do in these assays?
OTUD3 block: 47*; USP30 block: 82*; USP28 inh: 55*; USP17 block: 60*

How did COC(=O)C(C)Sc1ncnc2c1nnn2-c1ccc(OC)cc1 (stereo unspecified) do in these assays?
OTUD3 block: -5; USP17 block: 37*

What do the screens show for `O=C(CSc1nnc(-c2cccnc2)o1)Nc1cccc(Cl)c1`?
OTUD3 block: 9; USP30 block: 30; USP28 inh: 15; USP17 block: 33*

How did Cc1ccccc1CNC(=O)c1cccc(-c2cnc(N3CCCC3)nc2)c1 do in these assays?
OTUD3 block: 10; USP30 block: 32*; USP28 inh: 8; USP17 block: 5

What do the screens show for `c1ccc(CNc2nn3c(-c4cccnc4)cnc3s2)cc1`?
OTUD3 block: 2; USP30 block: 40*; USP28 inh: 10; USP17 block: 32*

Results for CN(C)C(=O)[C@@]12CCC3(CCN(C(=O)Nc4ccccc4)CC3)[C@@H]1CN(S(C)(=O)=O)C2 ?
OTUD3 block: 6; USP17 block: 6

How did Cc1c(C(=O)N2CCC(Cc3ccccc3)CC2)oc2c1C(=O)CCC2 do in these assays?
OTUD3 block: 10; USP30 block: 33*; USP28 inh: 20; USP17 block: 18

Results for Cc1ccc(NC(=O)CCc2ccc3nc[nH]c3c2)cc1F ?
OTUD3 block: -6; USP30 block: -11; USP28 inh: 35*; USP17 block: -6

Results for N#C/C(=C\c1ccc(C(F)(F)F)cc1)c1c[nH]c2ccccc12 ?
OTUD3 block: -5; USP30 block: -25; USP28 inh: 0; USP17 block: 32*

Results for Cc1cc(C(=O)N2CC(C(=O)Nc3ccc4c(c3)OCCO4)C2)no1 ?
OTUD3 block: -9; USP30 block: -35; USP28 inh: 5; USP17 block: -23

How did C=C1CCC2[C@](C)(CCC[C@]2(C)C(=O)OC)[C@H]1CCc1ccoc1CNC(CCSC)C(=O)O (stereo partly specified) do in these assays?
OTUD3 block: -8; USP30 block: -60; USP28 inh: -15; USP17 block: 28

What do the screens show for `Cn1c(=O)c2c(nc(CN3CCOCC3)n2Cc2c(F)cccc2Cl)n(C)c1=O`?
OTUD3 block: 2; USP30 block: 8; USP28 inh: -5; USP17 block: 12

What do the screens show for `O=C(NC1CCCC1)N1C[C@H]2C[C@H]3[C@](C1)(CN(Cc1ccccc1)S3(=O)=O)O2`?
OTUD3 block: 8; USP30 block: 27; USP28 inh: 4; USP17 block: 1

How did Cc1cc(-c2nnc(SCC(=O)N3CCCc4ccccc43)o2)no1 do in these assays?
OTUD3 block: -21; USP30 block: -92; USP28 inh: -29; USP17 block: 41*

Results for CCc1cc(C(=O)N2C[C@H]3CC[C@@H](N(C)c4cccnn4)[C@H]3C2)no1 ?
OTUD3 block: -13; USP30 block: -65; USP28 inh: -20; USP17 block: -24

What do the screens show for `Clc1ccccc1CSc1ncnc2c1oc1ccccc12`?
OTUD3 block: 9; USP30 block: 30; USP28 inh: 13; USP17 block: 41*

What do the screens show for `O=C(O)c1ccccc1C(=O)Nc1ccc(SC(C(=O)Nc2ccccc2Cl)c2ccccc2)cc1` (stereo unspecified)?
OTUD3 block: 9; USP30 block: 4; USP28 inh: 24; USP17 block: 47*

How did O=C(NCc1ccc(C(F)(F)F)cc1)C1CCN(c2nc3nc[nH]c(=O)c3s2)CC1 do in these assays?
OTUD3 block: 2; USP30 block: 14; USP28 inh: 11; USP17 block: 42*

What do the screens show for `O=C(O)c1ccc(CN2CCc3nc4ccccc4n3CC2)cc1`?
OTUD3 block: -1; USP30 block: 3; USP28 inh: -4; USP17 block: 1
